# Reference: the supplement of paper PMC7156485
# ± gives the standard deviation of the averaged measurements.
# Assays:
# Conditions in all cases: concentration: 10 µM; 24 h
# HCC1569 [1] = experiment: cell number relative to DMSO (% of DMSO); higher = more cells (less growth inhibition / toxicity)
# Method in brief: (§1)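 After 24 h at 37 °C with compounds at 10 µM, in triplicate, HCC1569 and TDF cells were fixed with 3.7% formaldehyde. Immunostaining used a rabbit anti-H1.0 antibody and an AlexaFluor 647 secondary, with DAPI, and six fields per well were imaged at ×10. H1.0 nuclear intensity or cell number is presented as percent of the plate control, from the median of replicates, with HCC1569 values smoothed for positional effects.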
# TDF [2] = experiment: as above
# Method in brief: as §1
# TDF [3] = experiment: H1.0 immunofluorescence intensity relative to DMSO (% of DMSO); higher = stronger H1.0 induction, active = 120 or more
# Method in brief: as §1
# HCC1569 [4] = experiment: H1.0 immunofluorescence intensity relative to DMSO (% of DMSO); higher = stronger H1.0 induction, active = 140 or more
# Method in brief: as §1
# 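Wherever H1.0 immunofluorescence intensity relative to DMSO is given: TDF is a line of transformed human dermal fibroblasts of mesenchymal origin.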
# 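Wherever cell number relative to DMSO is given: TDF denotes transformed human dermal fibroblasts of mesenchymal origin.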
Structure (SMILES),cell number (HCC1569 [1]),cell number (TDF [2]),H1.0 immunofluorescence intensity (TDF [3]),H1.0 immunofluorescence intensity (HCC1569 [4])
CC(C)(C)C(=O)Oc1ccc(S(=O)(=O)Nc2ccccc2C(=O)NCC(=O)[O-])cc1.O.[Na+],101,98.8,87.6 (inactive),108 (inactive)
CC1OC(Oc2c(-c3cc(O)c(O)c(O)c3)oc3cc(O)cc(O)c3c2=O)C(O)C(O)C1O (stereo not drawn) [Myricitrin],103,101,94.8 (inactive),83.5 (inactive)
CC1COc2c(N3CCN(C)CC3)c(F)cc3c(=O)c(C(=O)O)cn1c23 (stereo not drawn) [Levofloxacin],103,100,98.5 (inactive),101 (inactive)
C[C@H](c1ccc(F)cc1CCCC(=O)O)N(c1cc(F)ccc1F)S(=O)(=O)c1ccc(Cl)cc1,99.7,90.2,94.6 (inactive),111 (inactive)
"Cc1cc(N)c2ccccc2[n+]1CCCCCCCCCCCCCC[n+]1c(C)cc(N)c2ccccc21.[I-].[I-] [Dequalinium analog, C-14 linker]",101,102,95.7 (inactive),100 (inactive)
COC1C=COC2(C)Oc3c(C)c(O)c4c(O)c(cc([O-])c4c3C2=O)NC(=O)C(C)=CC=CC(C)C(O)C(C)C(O)C(C)C(OC(C)=O)C1C.[Na+] (stereo not drawn),103,101,102 (inactive),97.5 (inactive)
CN(C)CCCC1(c2ccc(F)cc2)OCc2cc(C#N)ccc21 (stereo not drawn) [Escitalopram],100,86.1,98 (inactive),93.5 (inactive)
CC(C=Cc1cccc(Oc2ccc(F)cc2)c1)N(O)C(N)=O (stereo not drawn),102,101,102 (inactive),89.2 (inactive)
O=C(Nc1cccc2c(=O)cc(-c3nn[nH]n3)oc12)c1ccc(OCCCCc2ccccc2)cc1 [Pranlukast],101,110,101 (inactive),109 (inactive)
O=C(O)c1cccnc1Nc1cccc(C(F)(F)F)c1 [Niflumic acid],98.8 ± 5.9,95.2 ± 23,97.7 (inactive),101 (inactive)
Cc1ccc(Nc2nccc(N(C)c3ccc4c(C)n(C)nc4c3)n2)cc1S(N)(=O)=O [Pazopanib],74.3,100,94.6 (inactive),156 (active)
COc1ccc2c(c1)c(C1=C(c3c[nH]c4ccccc34)C(=O)NC1=O)cn2CCCN(C)C,83.9,99.3,98.6 (inactive),174 (active)
CNc1cc2c(Nc3cccc(Br)c3)ncnc2cn1,87.2,95.7,91.3 (inactive),135 (inactive)
CCCCCCCCCCCCCCCCCCCCCCC(=O)O [Tricosanoic acid],99.7,99.8,105 (inactive),105 (inactive)
COc1ccc(C(=O)/C(Cc2cc(OC)c(OC)c(OC)c2)=C(\C(=O)[O-])c2ccc3c(c2)OCO3)cc1.[Na+],97.7,98.7,88.2 (inactive),103 (inactive)
NC(Cn1ccc(=O)c(O)c1)C(=O)O [L-Mimosine],101,86.3,105 (inactive),102 (inactive)
COC(=O)c1cc(OC)c2c(c1-c1c(CO)cc(OC)c3c1OCO3)OCO2,104,99.8,98.6 (inactive),109 (inactive)
COC(=O)c1c(-c2cc(OC)c(OC)c(OC)c2)c2ccnc(OCc3ncccn3)c2c(=O)n1Cc1ccnc(C)c1.Cl,100,110,94.3 (inactive),95.2 (inactive)
"NS(=O)(=O)c1ccc(S(=O)(=O)Nc2cccc3c(Cl)c[nH]c23)cc1 [N~1~-(3-chloro-1H-indol-7-yl)-1,4-benzenedisulfonamide]",95.3,103,96.2 (inactive),107 (inactive)
CCCCCCCCCCCCCC=CC(O)C(CO)NC(=O)CCCCC (stereo not drawn) [C6 Ceramide],100,59.7,151 (active),101 (inactive)
CCCCCCCCCCCC(CC1OC(=O)C1CCCCCC)OC(=O)C(CC(C)C)NC=O (stereo not drawn) [Tetrahydrolipistatin],100,99.2,99.2 (inactive),90.5 (inactive)
NC(=O)N1c2ccccc2C=Cc2ccccc21 [Carbamazepine],101 ± 6.6,111 ± 1.5,92.6 (inactive),97 (inactive)
